We go through two compounds from PubChem BioAssay AID2284216 (EPA ToxCast).

As a reminder, the AC50 is the concentration giving half of the maximal activity seen.

The source made the active and inactive calls. Rule for the calls: active = hit-call score of the fitted dose curve at least 0.9, where 1 is the maximum; inactive = score below 0.9.

rat Peripheral Benzodiazepine Receptor (PBR), Tspo (gene 24230), sequence (P16257 whole entry, looked up): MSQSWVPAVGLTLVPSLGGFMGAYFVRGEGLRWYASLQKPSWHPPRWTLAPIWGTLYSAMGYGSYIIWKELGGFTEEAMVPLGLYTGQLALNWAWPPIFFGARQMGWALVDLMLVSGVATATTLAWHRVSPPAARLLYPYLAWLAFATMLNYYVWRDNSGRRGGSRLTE

For this assay, the target named is rat Peripheral Benzodiazepine Receptor (PBR), Tspo (gene 24230) (UniProt P16257). Description: ERF_TW_TR_rTSPO: Eurofins (ERF) Radioligand Binding Assay for rat Peripheral Benzodiazepine Receptor (PBR) Antagonism. The protocol:
ERF_TW_TR_rTSPO is a biochemical, single-readout assay that uses extracted gene-proteins in a cell-free assay. Measurements were taken 0.25 hour after chemical dosing in a 96-well plate. See PBR Rat Binding (Antagonist Radioligand) Assay, Panlabs.ERF_TW_TR_rTSPO is an assay component calculated from the ERF_TW_TR_rTSPO assay. It is designed to measure radioligand binding using a type of binding reporter as detected by scintillation counting with radiometry technology.Data from the assay component ERF_TW_TR_rTSPO was analyzed at the assay endpoint, ERF_TW_TR_rTSPO, in the positive analysis fitting direction relative to DMSO as the negative control and baseline of activity. Using a type of binding reporter, loss-of-signal activity can be used to understand changes in transporter binding as they relate to gene TSPO. To generalize the intended target to other relatable targets, this assay endpoint is annotated to the transporter intended target family, where the subfamily is cholesterol transporter.
Cells are incubated for 15 minutes at room temprature with [3H]PK 11195 (0.2 nM) as lingand.Test Sample Requirements: Minimum for 1) Screen: 60 ul of 10 mM stock -OR- 1 mg (pre-weighed) for 10uM final testing. . 2) Dose Response: 90 ul of 10 mM stock -OR- 1 mg (pre-weighed) for a top concentration at 10uM. .
Consider `COc1cc(CCC(=O)CC(=O)CCc2ccc(O)c(OC)c2)ccc1O`, for which the AC50 is 2550 nM (active).
Regarding `O=C(/C=C/c1ccc(O)cc1)CC(=O)/C=C/c1ccc(O)cc1`, the concentration at half-maximal activity (AC50) was 161 nM (active).
